SMN2 splice enh – increases expression of the SMN2 splice variant; HEK293 SMN2-luciferase splicing reporter, luminescence, 30-36 h; 210,000 compounds, 2.8% hits; Potency, µM (titrated, usually from 46.1 µM), inactives show top-dose activity change, positive = activation, hits mostly activators; note: % of control where 0% means no effect; nearly all actives have a fitted effect of over 55% in size
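HEK293 cells carry an SMN2 […]–luciferase reporter in which exon 7 inclusion puts luciferase in frame. Cells were plated 10-12 h before compound addition, then incubated 30-36 h at 37C. ONE-Glo luminescence was read; sodium butyrate at 4.5 mM final served as control.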
FLuc modulator – counter-screen for miR-21 project: firefly luciferase inhibitors or activators; P08659; purified FLuc, Km substrates, luminescence inhibition; Potency, µM (doses to about 57.5 µM), inactives show at the highest dose activity change, negative = inhibition, usual class: inhibitors; 360,000 compounds, 6.9% hits;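 note: plate controls were vehicle for no effect and reference inhibitor for full effect; nearly all actives have a fitted effect of over 55% in size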
Target sequence (P08659 whole entry, looked up): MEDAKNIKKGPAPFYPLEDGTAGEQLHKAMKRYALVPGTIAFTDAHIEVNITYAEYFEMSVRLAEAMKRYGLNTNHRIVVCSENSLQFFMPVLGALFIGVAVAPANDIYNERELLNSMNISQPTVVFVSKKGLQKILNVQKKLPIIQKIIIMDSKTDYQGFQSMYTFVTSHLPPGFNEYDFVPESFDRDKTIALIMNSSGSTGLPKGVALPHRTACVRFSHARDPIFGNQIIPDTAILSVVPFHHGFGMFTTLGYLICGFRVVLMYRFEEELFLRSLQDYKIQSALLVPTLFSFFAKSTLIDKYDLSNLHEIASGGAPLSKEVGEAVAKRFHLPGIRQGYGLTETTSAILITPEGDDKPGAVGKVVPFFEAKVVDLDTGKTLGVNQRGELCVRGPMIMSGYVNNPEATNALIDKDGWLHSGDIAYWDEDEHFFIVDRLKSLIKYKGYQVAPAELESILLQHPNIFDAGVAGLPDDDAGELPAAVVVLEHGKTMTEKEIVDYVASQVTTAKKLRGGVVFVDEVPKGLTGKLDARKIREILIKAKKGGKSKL
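Purified P. pyralis luciferase (10nM final) with 10uM D-luciferin and 10uM ATP (Km levels) in 50mM Tris acetate pH 7.5, 10mM Mg acetate, 0.01% Tween-20, 0.05% BSA; qHTS 6-point titration, ~60 µM downward; luminescence read.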
NPC1 prom act – NPC1 promoter activation; 320,000 compounds, 2.4% hits; AID 485313; Potency, µM (titrated, usually from 9.22 µM), inactives show at the highest dose activation, most hits filed as activators; Huh7 NPC1 promoter luciferase reporter, 24 h; note: % of control where 0% means no effect; nearly all actives have a fitted effect of over 60% in size
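Stable NPC1-promoter luciferase Huh7 line; cpd (DMSO) 24 h, 37 °C, 5% CO2; Amplite luciferase reagent 10 min RT; luminescence readout. qHTS format.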
Luc counter – blocks Kinase-Glo luciferase, a counter-screen artifact; AID 1379; Q27757; Kinase-Glo luciferase, ATP luminescence, 8 min; Potency, µM (series often up to 38.3 µM), for the others: at the top dose activity change, negative = inhibition, hits mostly inhibitors; 200,000 compounds, 0.28% hits; note: % is set by controls: 0 for no effect and ±100 for the full control effect; nearly all actives have a fitted effect of over 60% in size
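Compound is pinned into ATP-containing buffer (10 uM ATP, imidazole pH 7.2, 7 mM MgCl2). Kinase-Glo luciferase reagent is then added. Light output is recorded following an 8-min room-temperature incubation.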
ELG1 genotoxic – induces genotoxicity in HEK293T cells with luciferase-tagged ELG1; HEK293T ELG1-luciferase reporter, luminescence, 16 h; Potency, µM (top dose mostly 46 µM), for inactives: top-dose activity change, positive = activation, hits mostly activators; 330,000 compounds, 1.3% hits; note: % of control where 0% means no effect; nearly all actives have a fitted effect of over 60% in size
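ELG1-luciferase HEK293T cells, 2,000/well; compound pinned in; 16 hr, 37 °C, 5% CO2; ONE-Glo, 30 min RT; luminescence on CCD imager.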
Rab9 promoter act – Rab9 promoter activation; Huh7 Rab9 promoter-luciferase reporter, luminescence, 24 h; 320,000 compounds, 2.8% hits; Potency, µM (top dose mostly 9.22 µM), inactives show at the highest dose activation, negative = inhibition, hits mostly activators; note: % of control where 0% means no effect; nearly all actives have a fitted effect of over 60% in size
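Measured in stably transfected Huh7 cells bearing a Rab9 promoter–luciferase construct: 24 h compound treatment at 37 °C, followed by luminescence detection.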
The depositor's hits bear a star; u = inconclusive; x = not tested or not shown; [ ] = another dose, or the depositor's remark. This is a sample that favours compounds with a hit; in the whole collection about 7.5% have one here. Calls come from the whole dose curve; as a rule, active = well fitted curve in the direction sought with a large enough effect; inconclusive = small, poorly fitted or top-dose-only effect, or another doubt; inactive = no such curve, though single readings can be large; an effect the other way counts as inactive or inconclusive. Potency is the fitted concentration of half-maximal effect.

SMILES | SMN2 splice enh | FLuc modulator | NPC1 prom act | Luc counter | ELG1 genotoxic | Rab9 promoter act
COc1ccc(NC(=O)CSc2nnc(C)s2)cc1S(=O)(=O)N1CCOCC1 | x | 2% | 2% | x | 3% | -3%
CCOC(=O)c1c(/C=N/Nc2ccccc2)c2sc(C)cc2n1C | x | u | 11% | x | x | 14%
N#Cc1c(N)nc2c(c1-c1ccc(Br)s1)CCCC2 | -1% | 0% | -1% | -2% | -3% | -1%
Cn1c2ccccc2c2nnc(SCC(=O)NC3CCCC3)nc21 | x | 1% | 0% | x | 3% | 1%
Cc1ccc(C)c(N2CCN(C(=O)Cn3nc(Cc4cccnc4)c4ccccc4c3=O)CC2)c1 | -23% | -15% | x | x | x | x
Fc1ccccc1Nc1nc2c(s1)CCc1ccccc1-2 | u | 1.9µM* | u | -20% | 8.2µM* | 3.2µM*
CC1Cc2cc(-c3csc(N)n3)ccc2O1 (stereo not given) | x | 9.5µM* | u | x | u | 1.3µM*
CCN1CCN(c2ncnc3c2cnn3-c2ccccc2)CC1 | -12% | 24µM* | u | 3% | u | 29%
Cc1nn2c(=O)cc(COC(=O)c3cccc(NC(=O)COc4ccccc4C)c3)nc2s1 | x | 24µM* | x | x | x | x
N/C(=N\N=C/c1ccc(Br)cc1)N/N=C\c1ccc(Br)cc1 | -8% | 11µM* | 1% | 0% | 2% | u
O=C(CCN=C1NS(=O)(=O)c2ccccc21)OCc1nnc(-c2ccc([N+](=O)[O-])cc2)o1 | x | x | x | x | 0% | x
Cc1cccc(C(=O)Nc2ccccc2C(=O)OCC(=O)Nc2ccc(C#N)cc2)c1 | 16µM* | u | 11% | 0% | u | 13%
CC1=NN(C(N)=S)C(=O)C1N=Nc1ccccc1C(=O)O (stereo not given) | x | 5% | -2% | x | -4% | 7%
COCCCn1nnnc1SCC(=O)Nc1ccc2c(c1)OCCO2 | x | -9% | -1% | 3% | 3% | -1%
c1cncc(CN=C2Nc3ccccc3CS2)c1 | 7% | -2% | 6% | -7% | -1% | 1%
COc1cc(-c2nnc(NC(=O)c3ccco3)o2)cc(OC)c1OC | x | -3% | -1% | x | 5% | -5%
C=C1[C@@H](OC(C)=O)CC[C@]2(C)[C@@H]1C[C@@H]1C[C@H](OC(C)=O)C(C)=C([C@@H](OC(C)=O)[C@@H]2OC(C)=O)C1(C)C | x | 1% | -2% | x | -6% | -8%
N#CC1=C(N)Oc2c(oc(CO)cc2=O)C1c1ccsc1 (stereo not given) | -5% | 0% | 3% | 3% | -3% | -3%[1.84 µM]
Cc1ccc(N=CC=C2OC(C)(C)C(C)(C)O2)cc1 | -4% | 7.6µM* | -4% | -2% | 2% | -4%
COc1ccc(-c2nnc(SC(C)C(=O)Nc3cccc(Cl)c3)o2)cc1 (stereo not given) | 16µM* | -18% | u | -5% | 21µM* | 4µM*
O=C(COc1ccccc1)OCC(=O)c1ccc(O)cc1O | x | u | -9% | x | 0% | 3%
N#Cc1ccccc1CSc1nnc(-c2ccc(Br)cc2)o1 | u | 1.2µM* | x | x | x | x
O=C(O)CCC(=O)Nc1ccc2c(c1)oc1ccccc12 | 17% | 24µM* | 2% | -1% | 15% | -5%
CC(=O)Nc1cccc(OCC(=O)NC(C)c2ccc3ccccc3c2)c1 (stereo not given) | x | 1% | -4% | x | -1% | 0%
N#CC1=C(N)Oc2c(ccc3ccccc23)C1c1ccsc1 (stereo not given) | -29% | u | -5% | 2% | 15µM* | -23%
O=C(NCc1csc(-c2ccccc2)n1)c1cc(F)cc2c1OCOC2 | x | 19µM* | u | x | 19% | u
Cc1ccc(C(=O)NNC(=O)C2CCCN(c3ncccn3)C2)cc1 (stereo not given) | 5% | 5% | -2% | -1% | 1% | 6%
CCC1CCc2c(sc(NC(=O)c3ccoc3C)c2C(N)=O)C1 (stereo not given) | u | 6.7µM* | -3% | 3% | u | 21%
COC(=O)c1cc(Nc2cc(C)c3c(O)cccc3n2)cc(C(=O)OC)c1 | x | u | 10% | x | -6% | 0%
